Among all 69,000 compounds or so, about 8,600 (12%) showed an effect of 50% or more. The full list was thinned out, with strong results kept by preference.

This experiment has as its system Plasmodium berghei. Kind of experiment: Screen against P. berghei liver stage (PbLuc), transformed with Luciferase, at 10uM. Format: functional, HepG2. The following applies: tested at 10 uM.
Consider `CCC(=O)Nc1ccc(C(C)NC(=O)COCCOC)cc1` (stereo not drawn), for which the INHIBITION is reported as -28.4%.
As for `O=C([C@H]1C[C@H]2OCC[C@H]2N(CC2CC2)C1)N1CCCC1`, the INHIBITION turned out to be 82.2%.
As for `Cc1cccc(-n2cc3[nH]c(=O)n(Cc4cccc(F)c4)n3c2=O)c1`, the figure is 25.2%.
Regarding `Nc1nc2c(c(N3CCCC(OCc4ccccn4)C3)n1)CCNCC2` (stereo not drawn), the INHIBITION worked out at 59.4%.
For `CNC(=O)c1cc(C2CCCN2)n[nH]1` (stereo not drawn), the INHIBITION is recorded as 31.3%.
With `O=C(CCN1CCOCC1)NC1CCCN(CC2CCCCC2)C1` (stereo not drawn), the INHIBITION was 1.37%.
`Cc1cc(C(=O)N2CCCC2)ccc1NCC(=O)N1CCOCC1`: the INHIBITION came to 7.67%.
Turning to `CN1CCNC(Cc2ccc(-c3cccs3)cc2)C1=O` (stereo not drawn), the INHIBITION amounted to -52.6%.
Next, `CS(=O)(=O)c1ccccc1C(=O)NCC1Cc2ccccc2O1` (stereo not drawn): -9.76%.
As to `Cn1cnc(S(=O)(=O)N2C[C@H]3CN(Cc4ccccn4)C[C@H]3C2)c1`, the INHIBITION is 76.4%.
For `CC(C)Nc1nc2c(c(N(C)C)n1)CCN(C(=O)c1cc[nH]n1)CC2`, the INHIBITION came out at 50.7%.
As for `CCn1ncc2c1C(COCC1CC1)CN(c1ccncn1)C2` (stereo not drawn), the INHIBITION was determined as -15.1%.
As for `CCc1noc(CN(CC(=O)N2CCCCC2)c2cccc(C)c2)n1`, the figure is 18%.
Next, `Cc1cc(C)nc(C2CCN(C(=O)CCn3ncc4ccccc43)C2)n1` (stereo not drawn): 9.93%; `Cn1cc(CN(Cc2ccccc2)CC(O)c2cccs2)cn1` (stereo not drawn): -58.4%.
With `CC1(C(=O)NC2CCCC2)CCCN(c2cnccn2)C1` (stereo not drawn), the INHIBITION worked out at -4.51%.
Consider `COc1ccc(CCNc2cc(-c3nc(C)no3)ccn2)cc1OC`, for which the INHIBITION came out at 10.8%.
On to `COc1ccccc1NC(=O)c1cc2c([nH]c1=O)CCCC2=O`, for which the INHIBITION worked out at -15.9%.
For `CCC(CNC(=O)c1cncc(Br)c1)N1CCc2ccccc2C1` (stereo not drawn), the INHIBITION was 66.3%.
Regarding `Cc1cnn(C2CN(CC(=O)NCCc3cccs3)C2)c1`, the INHIBITION is 45.7%.
As for `Cc1ccc(OC(C)CNC(=O)c2c[nH]nn2)cc1` (stereo not drawn), the figure is 0.0944%.
On to `O=C(C1CN(CC2CC2)CC12CCOCC2)N1CCOCC1` (stereo not drawn), for which the INHIBITION turned out to be -7.24%.
In the case of `OCC1CCCN(c2ncnc3c2Cc2ccccc2OC3)C1` (stereo not drawn), the INHIBITION was determined as 32.1%.
In the case of `O=C(CCC1CCCO1)NCCN1CCCCC1` (stereo not drawn), the INHIBITION is given as 52.2%.
Next, `Cc1cc2ccncc2n1CC1(O)CCN(C(=O)c2ccncc2)CC1`: 7.19%; `Cn1nccc1-c1ccc2nc(C3CCNCC3)nn2c1`: -3.33%; `CCN1CC2(CC1=O)CN(C(=O)c1ccco1)CCN(C(=O)N(C)C)C2` (stereo not drawn): 5.14%.
For the compound `CCC(CC)C(=O)N1CCC(c2nn(CCN)c3nccnc23)C1` (stereo not drawn), the INHIBITION came to 41.2%.
Consider `CCOCCCNC(=O)CCCC(=O)n1nc(C)c2ccccc21`, for which the INHIBITION turned out to be 32.2%.
Take `CCO[C@H]1CN(CC2CCOCC2)[C@@H]2CCCO[C@H]12`: the INHIBITION worked out at 38.5%.
Consider `CCc1nc(C2CCCN2Cc2ccno2)no1` (stereo not drawn), for which the INHIBITION is recorded as 19.6%.
As for `COC(=O)CC1CCN(C(=O)c2ccc(-n3nnnc3C)cc2)CC1`, the INHIBITION is listed as 27%.
Next, `c1cnn(CCCO[C@@H]2CN(C3CCOCC3)[C@@H]3CCCO[C@@H]32)c1`: -40.9%.
For the compound `CC(=O)Nc1ccc2c(c1)CN(C(=O)c1ccco1)CC2`, the INHIBITION is 55.7%.
As to `Cc1nnc(N2CCO[C@H]3[C@@H](OCc4ccccn4)CC[C@@H]32)s1`, the INHIBITION was determined as 11.4%.
With `Cc1cc(CN2CCN(C(=O)NC(C)c3ccc(C)o3)CC2)on1` (stereo not drawn), the INHIBITION came to 13.75%.
Next, `COc1ccc(-c2noc(-c3ccc(N4CCC[C@H]4CO)nc3)n2)cc1`: 84.8%.
As for `Cc1ccc2nc(CNCCCN3CCCC3)cc(O)c2c1`, the figure is 41.5%; as for `Cc1ccc(-c2noc(CN3CCc4nn(C)c(=O)cc4C3)n2)cc1`, -11.4%.
As for `COc1ccccc1N1CCCC(NC(=O)Nc2cccnc2)C1` (stereo not drawn), the INHIBITION is listed as 10.7%.
Consider `CCc1noc(C(C)N(C)CC(=O)Nc2cccc(C)n2)n1` (stereo not drawn), for which the INHIBITION is listed as -29.2%.
As for `Cc1ccc(CN2CCCC(c3cncc(C)n3)C2)cn1` (stereo not drawn), the figure is -6.3%; as for `Cc1noc(CNC(=O)N2CCN(c3nc(C)c(C)s3)CC2)n1`, 10.5%; as for `COc1ccc(C(=O)CCc2nc(C3CC3)no2)cc1`, -23.3%.
With `Cc1cnn(CCNCc2nc(CNC(=O)c3ccccc3)no2)c1`, the INHIBITION was 7.08%.
`Cc1cc(C)n2cc(CN3CCC(N4CCN(C)C4=O)CC3)nc2n1`: the INHIBITION is 39.1%.
Regarding `CCOc1ccc(C(F)(F)F)cc1NCc1nc(C)c(C)o1`, the INHIBITION came out at 65.6%.
As for `CN1CCCC2(CC1)CCN(C(=O)CCc1ccccc1O)CC2`, the figure is 56.5%; as for `O=C(CN1CCC(OCC2CCCO2)CC1)NCC(F)(F)F` (stereo not drawn), 1.2%.
For the compound `CC(=O)Nc1nc(CN(C)CC2CCCN2c2cccnn2)cs1` (stereo not drawn), the INHIBITION is 51.7%.
As to `OCc1ccc(CN2CCC(n3cc(-c4ccc(F)cc4)nn3)CC2)o1`, the INHIBITION was found to be -0.529%.
Consider `COc1ncccc1CNC(=O)c1cnc(C)cn1`, for which the INHIBITION worked out at -7.7%.
For `Fc1ccc(C2(CNC3=NCCN3)CCCC2)cc1`, the INHIBITION is listed as 27.6%.
In the case of `CC(C)CNC(=O)[C@H]1C[C@H]2CN(C(=O)NCC3CCCCC3)C[C@@H]1O2`, the INHIBITION is on record as -41.9%.
As for `C1CC(CN2CCO[C@H]3[C@H](OCC4CC4)CC[C@@H]32)CCO1`, the figure is 40.9%.
As for `O=C([C@H]1C[C@H]2OCC[C@H]2N(CC2CCOCC2)C1)N1CCCCO1`, the figure is 50.9%.
For the compound `Cc1nn(-c2ncccn2)c2c1C(c1cnn(C)c1C)SCC(=O)N2` (stereo not drawn), the INHIBITION is 27.6%.
Take `CCc1nnc(CNc2ccc(CC(=O)N3CCSCC3)cc2)o1`: the INHIBITION worked out at 84.2%.
Next, `Cn1cc(C(=O)N[C@@H]2CN(Cc3ccc(F)cc3)[C@@H]3CCCO[C@@H]32)cn1`: -17.1%.
Take `CN1CCCC1(CCCc1cccnc1)C(=O)NCc1nccn1C` (stereo not drawn): the INHIBITION is 15.5%.
As for `CC(C)N1CC(c2ccnc(Nc3nccs3)n2)C1`, the figure is 29.49%; as for `CCN(CC)[C@@H]1CN(Cc2ccc(C)o2)[C@@H]2CCCO[C@H]12`, 63.1%; as for `O=C(c1ccco1)N1CC[C@@H]2O[C@H](COCCN3CCCC3)CC[C@@H]21`, 24.1%.
As for `COCCN1CCC(Nc2c(F)cc(C#N)cc2F)CC1`, the INHIBITION is listed as -3.58%.
Take `CCCC(=O)N(C)CC(=O)Nc1ccc(Br)cn1`: the INHIBITION was determined as -9.37%.
As to `COC(=O)c1ccc(OC)c(Cn2cc(N)cn2)c1`, the INHIBITION was 18.9%.
Next, `Cc1ncsc1CCN(C)C(=O)CN1CCOc2ccccc2C1`: 40.5%; `CCc1nc2n(n1)CC(NCc1cnn(Cc3ccccc3)c1)CC2` (stereo not drawn): -2.19%.
As for `CN(Cc1ccccc1)CC(O)Cn1cnc2ccccc2c1=O` (stereo not drawn), the INHIBITION came out at 2.26%.
For the compound `COc1ccccc1C1(CNc2nnc(C)c(C)c2C#N)CCOCC1`, the INHIBITION is reported as -10.2%.
On to `CSC(C)C(=O)NCCC(=O)N1CCN(c2ccccn2)CC1` (stereo not drawn), for which the INHIBITION was 39.2%.
As for `Cc1cc(NC(=O)CN2CCCC2c2noc(C(C)C)n2)no1` (stereo not drawn), the figure is 50.3%; as for `CCCN(Cc1cccnc1)C1CC(C)(C)NC(C)(C)C1`, 10%; as for `Cc1ccn(CCC(=O)N2CCCC(Cc3cccnc3)C2)n1` (stereo not drawn), 41.2%.
For the compound `COCCNC(=O)c1nc(NS(=O)(=O)c2ccccc2)sc1C`, the INHIBITION was 17.7%.
For the compound `CCN1CCN(C(=O)c2ccc3c(c2)NC(=O)CN3)[C@H]2CS(=O)(=O)C[C@H]21`, the INHIBITION is 73%.
As to `CC(C)(C)CC(=O)Nc1ccccc1SCC(N)=O`, the INHIBITION is -53.6%.
As for `CC(=O)c1cn(CC(=O)N[C@H](C(=O)O)C(C)C)c2ccccc12`, the INHIBITION is on record as 35.1%.
Take `CCOCC(=O)NCC(Cc1cccc(F)c1)n1cccc1` (stereo not drawn): the INHIBITION is 47.2%.
As for `CC(C)n1nccc1NC(=O)NCCc1nc2ccc(F)cc2n1C`, the INHIBITION stood at 73.6%.
With `COCC(=O)NCC1CCC(c2nnc(-c3cccnc3)o2)CC1` (stereo not drawn), the INHIBITION turned out to be -8.58%.
Next, `COCCN1C(=O)[C@@H]2CC[C@H]1CN(S(=O)(=O)c1cccc(Cl)c1)C2`: 32.2%; `COc1ccc(-c2n[nH]cc2CNC2CCN(C3CC3)CC2)cc1`: -39.6%; `COc1cc(Br)c(CNC(C)c2nnc3n2CCC3)cc1OC` (stereo not drawn): 47.1%.
As for `CN(C)S(=O)(=O)N1C[C@@H](OCc2cccnc2)[C@H]2OCCC[C@H]21`, the INHIBITION amounted to 11.6%.
With `O=C(NC1CCC1)[C@@H]1CCO[C@@H]2CCN(C3CCCC3)C[C@@H]21`, the INHIBITION is given as 53.4%.
Regarding `CCC(CC)c1cc(CNC(=O)N2CCCC(c3ncc[nH]3)C2)on1` (stereo not drawn), the INHIBITION is -1.79%.
With `CC(C)c1noc(CCC(=O)NC2CCS(=O)(=O)C2)n1` (stereo not drawn), the INHIBITION is recorded as -12.2%.
Regarding `O=C(c1ccco1)N1CCOCC2(CCN(C3CCOCC3)C2)C1` (stereo not drawn), the INHIBITION amounted to 8.69%.
With `Cc1cc(NC(=O)NCC2COc3ccccc3C2)no1` (stereo not drawn), the INHIBITION is recorded as 40%.
With `O=C(Nc1ccc(OC(F)F)cc1)N1CCC(c2nnc[nH]2)CC1`, the INHIBITION came to 63.3%.
As for `CN(CC(=O)NCC(F)(F)F)C(=O)c1ccc(C(=O)OC(C)(C)C)cc1`, the figure is 63.7%; as for `CC(=O)N1Cc2ccccc2OC2(CCN(C(=O)C3CCOC3)CC2)C1` (stereo not drawn), 6.26%; as for `Cc1cc(N2CCc3c(ncn3C)C2)nc(N)n1`, -14.9%.
For `CN(C)CC1COCCN1C(=O)C1(c2cccs2)CCCC1` (stereo not drawn), the INHIBITION is listed as 36.2%.
`CCc1nc(C)sc1CN1CC[C@@](O)(C2CC2)[C@H](C)C1`: the INHIBITION turned out to be 29.7%.
Next, `COCCn1cnc2ccc(NC(=O)c3ccc(OC)cc3)cc2c1=O`: -13.6%; `CCC1(CC)C(=O)NC(=O)N/C1=N/c1cccc(OC)c1`: 58.2%; `COCCN1CC[C@@H]2OC(COCC(=O)N3CCCC3)CC[C@@H]21` (stereo partly drawn): -36%.
As to `Cc1ccsc1C(=O)N1CCCn2nnc(Cn3cccn3)c2C1`, the INHIBITION was 60.3%.
As to `COCc1ncn2c1CN(S(=O)(=O)c1cccc(F)c1)CC2`, the INHIBITION is on record as -58.3%.
For `CC(C)c1[nH]c2ncccc2c1CN1CCOCC1`, the INHIBITION was found to be -21.6%.
Regarding `CNC(=O)CCS(=O)(=O)Cc1coc(-c2ccc(F)cc2)n1`, the INHIBITION is 7.43%.

These data come from ChEMBL document CHEMBL4513216, “Probing the Open Global Health Chemical Diversity Library for Multistage-Active Starting Points for Next-Generation Antimalarials” (ACS Infect Dis, 2020).
